For 24 compounds, outcome and AC50 results are on record in PubChem BioAssay (EPA / NIEHS).

Inconclusive results are not listed. The source made the active and inactive calls. Rule for the calls: active = hit-call score of the fitted dose curve at least 0.9, where 1 is the maximum; inconclusive = response in the unintended direction; inactive = score below 0.9.

Usually AC50 stands for the concentration giving half of the maximal activity seen.

The nature of assay [1]: ACEA_AR_antagonist_AUC_viability: ACEA Biosciences xCELLigence Real-Time Cell Analysis on Androgen Receptor Antagonism for Viability (AID 2283776).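 Note: 22Rv1 human prostate cancer cells growing on impedance electrode plates; hits lower the growth signal relative to DMSO meaning cytotoxicity.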 In short, it runs like this: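 Real-time electrical impedance tracks 22Rv1 proliferation after continuous compound exposure (top 100 uM final, 1:4 steps, 8 concentrations). The 80 h area-under-curve serves as the cytotoxicity readout relative to DMSO.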

Assay [2] is described as follows: ACEA_ER_AUC_viability: ACEA Biosciences xCELLigence Real-Time Cell Analysis on Estrogen Receptor Agonism for Viability (AID 2283782).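 Note: hit means loss of impedance signal meaning reduced cell growth or viability.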 In short, it runs like this: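 Continuous-exposure impedance cell analysis uses T-47D cells in charcoal-stripped serum, eight 1:4 dilutions topping at 100 uM final, biological duplicate. Area under the growth curve at 80 h is fitted against DMSO baseline.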

Assay [3] in a line: STM_H9_NormalizedViability: Cytotoxicity Assessment at 120 hours in the Stemina devTOX quickPredict H9 human embryonic stem cell (hESC)-based Assay (AID 2283784). The gist of the method: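 Viability of the cell layer was taken from live-cell protease cleavage of a fluorogenic substrate after compound exposure of undifferentiated H9 stem cells, with replenishment each 24h. Fluorescence was normalized to vehicle (0.1% DMSO).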

The target of assay [4] is AR (gene 367) (UniProt P10275). Briefly: ACEA_AR_agonist_80hr: ACEA Biosciences xCELLigence Real-Time Cell Analysis on Androgen Receptor Agonism for Proliferation (AID 2283783).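 Note: hits increase impedance growth signal above DMSO baseline.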 The gist of the method:
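Real-time cell-growth kinetics were recorded by electrode impedance in 22Rv1 cells exposed to test chemicals up to 100 uM final; the 80 h timepoint served as the readout, fitted upward relative to DMSO controls, in biological duplicate.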

The target of assay [5] is AR (gene 367) (UniProt P10275). Briefly: ACEA_AR_antagonist_80hr: ACEA Biosciences xCELLigence Real-Time Cell Analysis on Androgen Receptor Antagonism for Proliferation (AID 2283787).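 Note: 22Rv1 human prostate cancer cells with growth followed by electrical impedance; hits lower the impedance growth signal relative to DMSO.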 In short, it runs like this:
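Using 22Rv1 cells held in assay medium, we dosed compounds (100 uM maximum final, 1:4 serial, eight points, 0.5% DMSO at top) and recorded cell-electrode impedance; the 80 hr timepoint was analyzed against DMSO.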

Chain of AR (gene 367) (P10275 whole entry, looked up): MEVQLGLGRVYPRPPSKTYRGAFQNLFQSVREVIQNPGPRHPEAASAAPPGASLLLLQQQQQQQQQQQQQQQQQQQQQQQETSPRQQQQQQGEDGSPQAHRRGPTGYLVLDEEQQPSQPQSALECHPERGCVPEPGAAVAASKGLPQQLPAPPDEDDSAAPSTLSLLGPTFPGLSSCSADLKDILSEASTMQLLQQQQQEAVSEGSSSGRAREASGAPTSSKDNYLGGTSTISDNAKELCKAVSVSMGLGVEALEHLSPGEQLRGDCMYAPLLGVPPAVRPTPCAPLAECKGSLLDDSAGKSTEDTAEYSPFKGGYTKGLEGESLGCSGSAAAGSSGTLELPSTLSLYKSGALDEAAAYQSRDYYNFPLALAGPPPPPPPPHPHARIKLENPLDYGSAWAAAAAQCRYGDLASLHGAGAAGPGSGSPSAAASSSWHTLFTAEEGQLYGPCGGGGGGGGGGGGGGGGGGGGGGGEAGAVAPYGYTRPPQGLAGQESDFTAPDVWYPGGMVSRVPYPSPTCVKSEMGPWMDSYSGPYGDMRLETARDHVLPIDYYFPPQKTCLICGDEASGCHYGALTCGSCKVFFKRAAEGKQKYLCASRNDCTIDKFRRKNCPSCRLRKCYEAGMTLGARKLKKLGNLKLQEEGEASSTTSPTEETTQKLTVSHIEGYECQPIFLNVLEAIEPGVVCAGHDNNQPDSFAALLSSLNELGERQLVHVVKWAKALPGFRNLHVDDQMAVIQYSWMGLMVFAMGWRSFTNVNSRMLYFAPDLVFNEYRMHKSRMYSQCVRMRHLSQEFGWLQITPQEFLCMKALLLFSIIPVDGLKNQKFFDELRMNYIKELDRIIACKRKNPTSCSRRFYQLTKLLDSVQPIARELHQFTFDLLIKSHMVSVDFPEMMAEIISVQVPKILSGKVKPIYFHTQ

For `O=C(O)C(Cl)(Cl)Cl`, the compound was classed as inactive in assay [1], in assay [2] and in assay [3].

Consider `CCOP(OCC)OCC`, for which, in assay [2], the compound was called inactive.

For `OCC(O)CCl` (centres undefined), the result in assay [2] was inactive.

For the compound `CCSC(C)CC1CC(=O)C(C(CC)=NOC/C=C/Cl)=C(O)C1` (centres undefined), the result in assay [2] was inactive.

With `CCOC(=O)CP(=O)(OCC)OCC`, the AC50 in assay [2] is 36.8 µM (active).

In the case of `Nc1cccc2ccccc12`, the AC50 in assay [2] was 80.2 µM (active).

In the case of `ClCC(Cl)CCl`, the result in assay [1] and in assay [3] was inactive.

For `COP(=S)(OC)Oc1c(Cl)cc(C)cc1Cl`, the result in assay [2] was inactive.

Turning to `O=C(O)Cc1ccccc1`, the AC50 in assay [2] is 50 µM (active).

In the case of `CC(=[OH+])/C=C(/C)[O-].CC(=[OH+])/C=C(/C)[O-].CC(=[OH+])/C=C(/C)[O-].[Fe]`, the compound was classed as inactive in assay [2].

Take `CC(=O)OC(c1ccccc1)C(Cl)(Cl)Cl` (centres undefined): the compound was called inactive in assay [2].

With `Clc1nc(Cl)nc(Cl)n1`, the call in assay [1] and in assay [2] was inactive.

Regarding `N#Cc1ccccn1`, in assay [2], the compound was classed as inactive.

Consider `Nc1ccc(Cl)cc1C(=O)c1ccccc1`, for which the compound was called inactive in assay [2].

In the case of `ClC(Cl)=C(Cl)C(Cl)=C(Cl)Cl`, the outcome in assay [1] and in assay [2] was inactive.

Consider `Cc1cc(Cl)ccc1O[C@H](C)C(=O)O`, for which the result in assay [2] was inactive.

In the case of `CC(C)c1ccc(CO)cc1`, in assay [2], the call was inactive.

For `O=P(O)(O)CN(CP(=O)(O)O)CP(=O)(O)O`, the outcome in assay [2] was inactive.

As to `NC(=O)CF`, in assay [2], the compound was called inactive.

As to `CC1CN1P(=O)(N1CC1C)N1CC1C` (centres undefined), the AC50 in assay [2] was 64.1 µM (active).

With `CCCCCCCCC(=O)NCc1ccc(O)c(OC)c1`, in assay [2], the AC50 was 50 µM (active).

For the compound `Nc1cccc(Cl)c1`, in assay [2], the compound was classed as inactive.

Consider `C=CC(=O)OCCCCCC(C)C`, for which the AC50 in assay [4] was 50 µM (active).

Regarding `Cc1ccc2ccccc2c1C`, the AC50 in assay [5] was 16.6 µM (active).
